# Measured values as given in ChEMBL document CHEMBL4513216, “Probing the Open Global Health Chemical Diversity Library for Multistage-Active Starting Points for Next-Generation Antimalarials” (ACS Infect Dis, 2020).
# The campaign covered roughly 69,000 compounds. About 8,600 (12%) showed an effect of 50% or more. This is one part of a sample in which strong results are shown more often than they occur.
# System: Plasmodium berghei
# Assay: Screen against P. berghei liver stage (PbLuc), transformed with Luciferase, at 10uM
# Assay type: functional, HepG2
# Conditions: tested at 10 uM
row,Structure (SMILES),INHIBITION
1,CCCc1nc(N2CCC(C)CC2)c2c(n1)c(C)nn2CC,12.3%
2,CC(C)CCN1CCNC(=O)C1CC(=O)NCCc1cc(O)ncn1 (stereo not given),12.8%
3,COc1ccnc(N2CCN(CC(=O)N3CCC(C)CC3)CC2)n1,-22.9%
4,CC(C)CNc1nc(C(=O)/N=c2\[nH]nc(C(C)(C)C)s2)cs1,11.5%
5,CCn1nc(C)c2nnn(CC(=O)Nc3ccc(C)c(C)c3)c(=O)c21,11%
6,Cc1ncsc1CN1C[C@H](C(=O)NC2CCCC2)[C@@H]2CCO[C@@H]2C1,52%
7,CC(NC(=O)Nc1nccs1)c1ccc(S(C)(=O)=O)cc1 (stereo not given),16.8%
8,O=S(=O)(c1ccc(F)cc1)n1cc(Cl)cn1,51%
9,CCOc1ncccc1CNC(=O)c1c(C)oc(C)c1C,29.75%
10,Cc1ccc(C(=O)O)c(N2CC(C)(C)[C@@](C)(O)C2)n1,16.2%
11,CN(C)CCN1C(=O)CCC12CCCN(C(=O)c1ccncc1F)C2 (stereo not given),-24.1%
12,COC1C[C@@H]2CN(C(=O)Cc3ccc(C)s3)C[C@@H]2C1 (stereo not given in full),-34.45%
13,Cc1occc1C(=O)N1CCCC2(CCN(c3ccccc3)C2=O)C1 (stereo not given),-54.5%
14,CC(C)CNc1c(NCc2ccco2)c(=O)c1=O,-4.28%
15,CC1CCC(NCCNC(=O)c2cccs2)CC1 (stereo not given),5.11%
16,N[C@H]1CN(C(=O)c2ccccc2Oc2ccccc2)C[C@@H]1C1CC1,31.2%
17,Cc1cc(C)n(CCCN(C)C(=O)CN2CC3(CCNCC3)OC2=O)n1,25.8%
18,O=c1[nH]nc2nc(N3CCCC3)ccn12,19.8%
19,CC(C)(C)NC(=O)CN1CCNCC1,-30%
20,O=C(O)c1cn(-c2ccccn2)c(=O)c2ccccc12,-44.2%
21,Cc1[nH]ncc1CCCNC(=O)Nc1ccc(F)cc1,78.2%
22,CN(C)S(=O)(=O)N1C[C@H]2CCC[C@@]2(COc2cccnc2)C1,-16.9%
23,O=C1[C@@H]2CCN(Cc3ccoc3)C[C@@H]2OCCN1Cc1cccnc1,12.5%
24,Cc1ccsc1CN(C)c1nc2c(cnn2C(C)(C)C)c(=O)[nH]1,70.7%
25,CC(C)c1nccn1-c1nccnc1C1CCCN1Cc1ccccc1 (stereo not given),28.5%
26,Cc1ccc2cc(C(=O)N3CCN(C(=O)c4ccoc4)CC3)[nH]c2c1,24.8%
27,COCC(=O)N1CC[C@@H]2CN(Cc3cccnc3)S(=O)(=O)[C@@H]2CC1,43%
28,CCS(=O)(=O)Cc1nc(-c2cnn3c(C)cc(C)nc23)no1,70.5%
29,CS(=O)(=O)N1CC2(CCN(Cc3ccccn3)C2)Cc2ccccc21 (stereo not given),14.3%
30,CC(Cn1cccn1)n1cnc2cccc(Cl)c2c1=O (stereo not given),36.6%
